The source of these data is PubChem BioAssay (NCI).

Molecules are shown by their SMILES. The panel holds about 83,000 compounds, 20% with a hit somewhere; the sample as a whole holds those more often.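 Note: values are percent growth. 100 is the growth of untreated cells, values between 100 and 0 indicate rising inhibition; between -100 and 0 indicates cell death.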 Unmarked numbers belong to inactive results. Calls of active or inactive are those of the source. Rule for the calls: active = growth percent below 10; inactive = the rest.

Among the test systems are T-47D breast; BT-549 breast; MDA-MB-435 melanoma; SW-620 colon; MCF7 breast; HCT-116 colon; KM12 colon; HCC-2998 colon.
Common to all, as to assay: NCI-60 one-dose screen, 48 h (100 = growth as untreated, 0 = no growth, -100 = all killed)
Common to all, as to conditions: 10 µM unless noted

Turning to `CC(C)(C)OC(=O)Nc1ccc2c(c1)C(NC(=O)Nc1cccc(C#N)c1)CC(C)(C)O2` (stereo not given), the growth was 34.2% with T-47D breast; 29% in the test on BT-549 breast; 39.4% in the test with MDA-MB-435 melanoma; 48.7% with SW-620 colon; 32.1% in the test with MCF7 breast; 30.7% in the test on HCT-116 colon. For the same compound, the growth in the test with KM12 colon is 49.5%.

As to `Cn1c(=O)c2[nH]c(NN)nc2n(C)c1=O`, the growth with T-47D breast is 104%; in the test on BT-549 breast, 84.7%; with MDA-MB-435 melanoma, 106%; in the test on SW-620 colon, 97.8%; with MCF7 breast, 104%; in the test with HCT-116 colon it was 102%. In addition, the growth in the test with KM12 colon is 119%.

Turning to `CC(CCc1ccc(Cl)c(Cl)c1)NCc1ccc(C(C)(C)C)cc1` (stereo not given), the growth in the test with T-47D breast was 67.7%; in the test with BT-549 breast, 68.9%; in the test on MDA-MB-435 melanoma it was 93.1%; with SW-620 colon it was 80.2%; with HCT-116 colon, 79.1%; in the test with HCC-2998 colon it was -18.4% (active). Besides, in the test with KM12 colon, the growth is 89.2%.

`Cc1ccc(C2SCC(=O)N2Cc2ccccc2)cc1` (stereo not given): the growth is 95.2% in the test with T-47D breast; 99% in the test with BT-549 breast; 95.4% in the test on MDA-MB-435 melanoma; 107% in the test with SW-620 colon; 94.2% in the test with HCT-116 colon; 90.7% in the test on HCC-2998 colon. The growth in the test with KM12 colon was 102%.

As to `O=C(Nc1ccccc1Cl)Oc1ccc(-c2ccccc2)cc1`, the growth is 106% with T-47D breast; 113% in the test with BT-549 breast; 101% with MDA-MB-435 melanoma; 110% in the test with MCF7 breast; 110% in the test with HCT-116 colon; 119% with HCC-2998 colon.

For the compound `NC(N)=Nc1nc2ccccc2n2c1nc1ccccc12`, the growth was 40.7% in the test on T-47D breast; 83% with BT-549 breast; 33.3% in the test with MDA-MB-435 melanoma; 8.98% (active) with MCF7 breast; 18.2% in the test on HCT-116 colon; 46.3% with HCC-2998 colon. Further, the growth in the test with KM12 colon was 33.6%.

As for `CNC(=O)NCC1OC(n2cnc3c(NC(=O)Nc4ccccc4)ncnc32)C(O[Si](C)(C)C(C)(C)C)C1CC(=O)N(C)OC` (stereo not given), the growth was -34% (active) in the test with T-47D breast; 25.5% with BT-549 breast; 7.75% (active) with MDA-MB-435 melanoma; 23.7% with SW-620 colon; 16.8% in the test with HCT-116 colon; -13.4% (active) with HCC-2998 colon. In addition, in the test with KM12 colon, the growth is 17.2%.

As for `Cc1ccc2nc3ccccc3c(NCc3ccccc3)c2c1`, the growth was 63.6% with T-47D breast; 69% with BT-549 breast; 58.2% in the test on MDA-MB-435 melanoma; 24.3% in the test with SW-620 colon; 9.4% (active) in the test on HCT-116 colon; -21.4% (active) in the test with HCC-2998 colon. Also, the growth in the test on KM12 colon is 56.3%.

`Cn1cc2c(c1)-c1nc(Nc3ccccc3)ncc1CC2`: the growth was 40.7% with T-47D breast; 32.1% with BT-549 breast; 70.3% in the test on MDA-MB-435 melanoma; 25.2% with MCF7 breast; 35.4% in the test with HCT-116 colon; 50.7% in the test on HCC-2998 colon. In addition, the growth in the test with KM12 colon is 11.9%.

With `O=C(CSc1nnc(-c2ccc(NC(=O)c3cccnc3)cc2)o1)N[C@@H](Cc1ccc(O)cc1)C(=O)O`, the growth with T-47D breast is 86%; with BT-549 breast, 113%; in the test on MDA-MB-435 melanoma it was 108%; in the test on MCF7 breast, 105%; in the test on HCT-116 colon, 99.6%; in the test on HCC-2998 colon, 108%. The growth in the test on KM12 colon is 110%.

Take `CC(=O)N1C(=S)NC(=O)C1Cn1c(-c2ccccc2)nc2ccccc21` (stereo not given): the growth in the test on T-47D breast is 95.3%; in the test with BT-549 breast, 109%; with MDA-MB-435 melanoma, 100%; with SW-620 colon, 103%; with HCT-116 colon, 90.2%; in the test on HCC-2998 colon, 110%. In addition, the growth in the test on KM12 colon is 100%.

For the compound `C[n+]1cc2c3c(ccc2c2ccc4cc5c(cc4c21)OCO5)OCO3`, the growth was -78.2% (active) in the test with T-47D breast; -91.7% (active) with BT-549 breast; -85.8% (active) in the test with MDA-MB-435 melanoma; -72.5% (active) in the test with MCF7 breast; -89.2% (active) in the test with HCT-116 colon; -82.1% (active) in the test on HCC-2998 colon. Further, in the test on KM12 colon, the growth is -78.5% (active).

As for `COc1cc(C(=O)/C=C/c2c(C(F)(F)F)nc3sccn23)cc(OC)c1OC`, the growth with T-47D breast was -22.7% (active); with BT-549 breast, -14.2% (active); in the test on MDA-MB-435 melanoma it was 12.6%; in the test with MCF7 breast it was 6.82% (active); in the test on HCT-116 colon, -85.3% (active); in the test with HCC-2998 colon, -0.607% (active). For the same compound, the growth with KM12 colon was -75.6% (active).

In the case of `Cc1cc(C(=O)c2ccccc2)c(C)c2c1[nH]c1ccc(Cl)cc12`, the growth in the test with T-47D breast was 63.5%; in the test on BT-549 breast it was 5.82% (active); in the test with MDA-MB-435 melanoma, -25.4% (active); in the test on MCF7 breast it was 13.1%; in the test on HCT-116 colon, 5.1% (active); in the test on HCC-2998 colon, 21.8%. Besides, the growth in the test with KM12 colon was 0.781% (active).

On to `CCCCCS(=O)(=O)Nc1ccc(C(=O)O)cc1`, for which the growth was 89.2% in the test on T-47D breast; 107% in the test on BT-549 breast; 106% in the test on MDA-MB-435 melanoma; 97% in the test with MCF7 breast; 102% in the test with HCT-116 colon; 114% in the test on HCC-2998 colon. For the same compound, the growth with KM12 colon was 103%.

`NC(=N\N=C/c1cccc([N+](=O)[O-])c1)/C(N)=N\N=C/c1cccc([N+](=O)[O-])c1`: the growth is 4.8% (active) in the test on T-47D breast; -14.9% (active) in the test with BT-549 breast; 73.2% in the test on MDA-MB-435 melanoma; 12.9% in the test on MCF7 breast; 37.4% in the test on HCT-116 colon; 102% with HCC-2998 colon. The growth in the test with KM12 colon was 54.2%.

For the compound `Cn1c(I)c(C#C[Si](C)(C)C)c(=O)n(C(=O)c2ccccc2)c1=O`, the growth was 17.8% with T-47D breast; 42.8% with BT-549 breast; 53.9% in the test on MDA-MB-435 melanoma; -83.4% (active) with SW-620 colon; -61.6% (active) in the test on HCT-116 colon; 0.121% (active) with HCC-2998 colon. Moreover, the growth with KM12 colon was 57.3%.

For `COC(=O)c1ccc(C2Nc3ccc(S(=O)(=O)Nc4ccc(C)c(C)c4)cc3C3OCCC23)cc1` (stereo not given), the growth in the test with T-47D breast was 51.1%; in the test with BT-549 breast it was 84.7%; with MDA-MB-435 melanoma, 94.7%; in the test with MCF7 breast it was 43.1%; in the test on HCT-116 colon it was 62.1%; in the test with HCC-2998 colon, 111%. The growth in the test with KM12 colon is 78.1%.
